# CYP2C9 inhib: blocks human cytochrome P450 2C9; CYP2C9 Supersomes, luciferin-H conversion, luminescence; hit rate 20% among 96,000; inhibition, % at 5 µM; P11712;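 active = blocking of liver enzyme CYP2C9 beyond about 50% at 5 µM, limit read from the data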
# Mac1 fbg enh: increases human CD11b/CD18 adhesion to fibrinogen; P05107+P11215; K562 CD11b/CD18 adhesion to fibrinogen, ATPlite luminescence; activation, % at 10 µM; hit rate 0.07% among 93,000;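 active = 10 µM primary screen giving 50% or more activity, confirmed by 40% or more on retest at that dose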
# CYP2C19 inhib: inhibitors of human CYP2C19; P33261; CYP2C19 Supersomes, luciferin-H EGE luminescence, 30 min; inhibition, % at 5 µM; hit rate 21% among 96,000; AID 778;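 active = CYP2C19 inhibition above a set limit at 5 µM in the primary screen, cut at about 50% in these data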;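 also: plate controls were negative control wells for no effect and 2.5 mM tranylcypromine positive control for full effect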
# Target sequence (P33261 whole entry, looked up): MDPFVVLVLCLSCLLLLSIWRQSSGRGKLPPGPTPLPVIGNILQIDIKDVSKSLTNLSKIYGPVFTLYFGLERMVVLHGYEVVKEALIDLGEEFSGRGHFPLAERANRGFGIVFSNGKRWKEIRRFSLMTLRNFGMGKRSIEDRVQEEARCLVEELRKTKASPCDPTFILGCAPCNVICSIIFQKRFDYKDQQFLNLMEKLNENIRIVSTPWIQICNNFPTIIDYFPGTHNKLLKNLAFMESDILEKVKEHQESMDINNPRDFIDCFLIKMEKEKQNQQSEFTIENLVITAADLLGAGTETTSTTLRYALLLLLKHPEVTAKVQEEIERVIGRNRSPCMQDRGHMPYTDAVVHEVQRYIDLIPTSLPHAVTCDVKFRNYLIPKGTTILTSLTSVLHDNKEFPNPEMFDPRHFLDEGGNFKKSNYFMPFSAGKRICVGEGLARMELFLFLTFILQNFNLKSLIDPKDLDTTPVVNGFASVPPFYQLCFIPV
# CYP2C19 act: activators of human cytochrome P450 2C19 | P33261 | recombinant CYP2C19, luciferin-H EGE luminescence; active compounds read high; 0 = fully inhibited enzyme, 1 = untreated enzyme | activation factor at 5 µM | 96,000 tested, under 10 active;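 active = activation factor of at least 2 at 5 µM in the primary screen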;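 also: 0 = wells with 2.5 mM tranylcypromine and 1 = vehicle-only wells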
# CYP2C9 act: CYP2C9 (human) activation | P11712 | recombinant CYP2C9, luciferin-H conversion, luminescence; active compounds read high; factor 1 = untreated enzyme, 0 = blocked | activation factor at 5 µM | AID 1024 | hit rate 1.4% among 96,000;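 active = activation factor of 2 or more for CYP2C9 at a 5 µM dose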;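 also: 0 = sulfaphenazole-blocked wells and 1 = vehicle-only wells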
# CD11b adhes inh: CD11b/CD18-fibrinogen binding inhibition | hit rate 0.54% among 93,000 | inhibition, % at 10 µM | K562 CD11b/CD18 adhesion to fibrinogen, ATPlite luminescence; Mn2+ added to activate the integrin | AID 1497;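 active = primary inhibition of 50% or more at 10 µM, then 40% or more on retest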
# An asterisk follows results filed as active; · = not tested or not shown. A selection: hits, their analogues and other compounds. The true share with any hit is near 28%.
SMILES,CYP2C9 inhib,Mac1 fbg enh,CYP2C19 inhib,CYP2C19 act,CYP2C9 act,CD11b adhes inh
Cc1c(Br)cc(C(=O)N2CCCC2)c(C)c1C,-90.7,6.5,92.4*,0.1,1.9,-39.4
CCOC(=O)CNC(=O)c1cn(CC)c(=O)c2cc(OC)c(OC)cc12,-4.7,-0.5,-4.9,1,1,-1.7
Cc1cc(S(=O)(=O)Nc2cccnc2)c(C)s1,24.3,0.5,41.6,0.6,0.8,-0.9
O=C(Nc1ccc(F)cc1)C(c1ccccc1)N1CCN(C(=O)c2ccco2)CC1 (stereo unspecified),71.0*,0.4,22.0,0.8,0.3,-36.9
Cc1ccccc1-c1nnc(SCC(=O)Nc2cccc(C)c2C)o1,38.1,0.3,12.3,0.9,0.6,4.7
Cc1nc(CS(=O)(=O)c2ccc(Cl)cc2)cc(Sc2ccccc2Cl)n1,67.0*,7.8,52.5*,0.5,0.3,-4.1
C=CCN1/C(=C(\C#N)C2=NS(=O)(=O)c3ccccc32)N(C)c2ccccc21,35.9,-0.2,54.7*,0.5,0.6,3.2
COc1ccc(C)cc1S(=O)(=O)N1CCC(C(=O)NCCC2=CCCCC2)CC1,-211.5,-2.8,35.5,0.6,3.1*,-1.3
CCNC(=O)Cn1c(=O)c2c(ncn2Cc2ccccc2)n(Cc2ccccc2)c1=O,13.1,·,89.0*,0.1,0.9,·
CC1(C)CC2(CC(c3cccs3)c3cc(Cl)c(O)cc3O2)NC(=S)N1 (stereo unspecified),18.9,·,7.5,0.9,0.8,·
O=C(NCCc1cccs1)C12CN(Cc3ccccc3)CC1C(c1cccc([N+](=O)[O-])c1)=NO2 (stereo unspecified),72.6*,4.7,49.9,0.5,0.3,0.3
CCOC(=O)c1ccc(NC(=O)CN(c2ccc(C)cc2)S(=O)(=O)c2c(C)n[nH]c2C)cc1,75.6*,-5.7,18.9,0.8,0.2,-15.4
Cc1[nH]c2ccccc2c1C(=O)C(=O)NCCC1=CCCCC1,·,0.4,·,·,·,5.8
Cc1cc(C)n2nc(CC(=O)NCc3ccccc3Cl)nc2n1,·,-1.6,·,·,·,-2.5
COc1ccc(NC(=S)NC(NC(=O)c2ccccc2Cl)C(Cl)(Cl)Cl)c([N+](=O)[O-])c1 (stereo unspecified),74.0*,5.9,24.5,0.8,0.3,14.4
O=C1c2ccccc2CCC12N=NCC2c1ccc(Br)cc1 (stereo unspecified),48.9,-2.5,98.7*,0,0.5,-31.4
COc1ccc(C(=O)C(OC(=O)c2ccccc2Cl)c2ccccc2)cc1 (stereo unspecified),·,3.6,·,·,·,-1.7
Cc1c(Cl)cccc1NC(=O)c1cc(C2CC2)on1,-20.4,-2.7,83.9*,0.2,1.2,-6.5
O=C(Cc1ccc(Cl)cc1)Nc1ccc(-c2cc3ccccc3oc2=O)c(Cl)c1,·,40.4,·,·,·,16.7
CCOC(=O)/C(=N/Nc1ccc(Cl)cc1)S(=O)(=O)c1ccccc1,19.5,-0.4,12.5,0.9,0.8,5.6
Cc1ccc(-c2csc(NC(=O)COC(=O)c3cccc(S(=O)(=O)N4CCOCC4)c3)n2)cc1,13.8,-0.7,14.1,0.9,0.9,9.0
Cc1ccc(C(=O)CSc2n[nH]c(-c3ccco3)n2)cc1C,36.3,1.0,24.3,0.8,0.6,-10.0
COc1ccc(OC)c(S(=O)(=O)N2CCCCC2C(=O)O)c1 (stereo unspecified),5.7,5.3,-10.7,1.1,0.9,-8.9
COCC(C)NS(=O)(=O)c1ccc(C)cc1 (stereo unspecified),-7.9,0.0,16.7,0.8,1.1,0.9
Cn1c(C(=O)OC(C(=O)NC2CCCC2)c2ccncc2)cc2sccc21 (stereo unspecified),71.7*,-5.5,94.8*,0.1,0.3,-29.0
COCCCN(C(=O)c1ccco1)c1nc(-c2cc(OC)ccc2OC)cs1,75.7*,-6.9,49.8,0.5,0.2,-14.7
COC(=O)\C(C(C)=O)=C(/C=C/C=C/C=C/N(C)C)N(C)C,7.4,·,0.1,1,0.9,·

# Bioassay records as filed in PubChem.
